# Data: ChEMBL document CHEMBL3988442, “University of Dundee, Small-Polar-MMV Screening Library” (2021)
# About 13,000 (27%) of roughly 48,000 compounds showed an effect of 50% or more. The list shows a part of the results.
# System: Wolbachia pipientis
# Assay: Anti-Wolbachia Cell-Based Screen
# Format: functional
# Design: scale not given: in the data most compounds retested in dose-response had high values
# Details: 5 µM
row,Compound,Percent Effect [%]
1,O=C(c1ncccc1O)N1CCN(Cc2ccco2)C(CCO)C1 (centres undefined),-8.878
2,O=C(CC1CCCC1)NCCn1ccc(-c2ccccn2)n1,-10.47
3,CCN1CCC(c2nc3ccc(NC(C)C)cn3n2)CC1.O=C(O)C(F)(F)F,-4.484
4,Cc1nnc(C(C)NCC2(c3ccc(Cl)cc3)CCCC2)o1 (centres undefined),5.084
5,CN(C)c1nccc(N(C)C2CCOCC2)n1,2.354
6,O=C(c1cccnc1N1CCOCC1)N1CCCC(n2ccnc2)C1 (centres undefined),-11.91
7,CC(C(=O)Nc1ccnn1C(C)C)N1CCN(Cc2ccon2)CC1 (centres undefined),9.174
8,CNC(=O)N1CCC(NC(=O)c2cnn(C)c2)CC1,87.43
9,CCCS(=O)(=O)N1CCC2(CC1)CC(=O)N(Cc1cc(F)cc(F)c1)C2,128.2
10,CN(CCN1CCCCC1=O)Cc1cc2cc3c(cc2[nH]c1=O)OCO3,9.765
11,CNC(C(=O)N1CCC(c2nccn2C(C)C)CC1)c1ccccc1 (centres undefined),12.05
12,CCOc1cc2c(cc1C(=O)O)CCC2,-16.22
13,COCc1cccc(NC(=O)N(C)Cc2ncc(C)c(OC)c2C)c1,-2.673
14,O=C(NCc1ccco1)[C@@]12CCO[C@@H]1CCN(C1CCC1)C2.O=C(O)C(F)(F)F,-7.517
15,Nc1nccnc1C(=O)N(Cc1ccco1)CC1CCCO1 (centres undefined),3.477
16,O=C(c1ccc(Cn2cc(Br)cn2)cc1)N1CCCC1,26.22
17,CCn1ncc2c1CCCC2NCc1cccc2c1OCCO2 (centres undefined),5.32
18,Cc1ccccc1CS(=O)(=O)CC(=O)N(C)Cc1ccccc1F,-29.58
19,COc1cc(CNC(=O)Nc2cc(C(F)(F)F)c[nH]c2=O)ccn1,-10.71
20,NC(=O)c1cccc(CCNC(=O)N2Cc3ccccc3C2)c1,2.881
21,Cc1cc(C)n(C2CN(C(=O)c3cn4ccsc4n3)C2)n1,-20.57
22,Cc1cc(S(=O)(=O)N2CCOCC2C#N)ccc1F (centres undefined),-3.602

row,Compound,Percent Effect [%]
1,CCN(CC)c1ccc(NS(=O)(=O)c2cnn(C)c2)cn1,-7.679
2,Cc1ccc(CN2CCC3(CCC3NC(=O)c3ccn(C)c3)CC2)s1.O=C(O)C(F)(F)F (centres undefined),90.78
3,O=C1CCCCN1c1cccc(CNC2CCCC2)c1,0.3467
4,CCc1nc(C2CCCN2Cc2nnc(Cc3ccccc3)o2)no1 (centres undefined),6.131
5,CC(C)COC(=O)N1CC(=O)N(CCc2ccccc2)CC(O)C1 (centres undefined),128.8
6,CCOc1ncccc1C(=O)N1CCCCC1c1nccs1 (centres undefined),4.622
7,COc1ccc(OC2CCN(C(=O)[C@@H](N)Cc3c[nH]cn3)CC2)cc1,108.9
8,COc1cccc(-c2ncc(CN3CC[C@H](CO)[C@@H](O)C3)s2)c1,10.62
9,CC(=O)N1CCOC(CCc2cc(-c3c(C)noc3C)ncn2)C1 (centres undefined),154
10,NCc1cn(-c2ccccc2C(=O)NCc2ccccc2)cn1,2.452
11,O=C(N[C@@H]1CNCCC[C@H]1O)c1ccc(OCc2ccccc2)cc1,-1.908
12,C=Cc1ccc(CSc2nc3c(c(=O)[nH]2)CN(CCC)CC3)cc1,-6.559
13,CS(=O)(=O)c1ccc(C(=O)N2CCCC(n3ccnc3)C2)cc1 (centres undefined),96.86
14,CCc1cnc(C)nc1N1CCS(=O)(=O)CC1,16.32
15,CC(C)=CCN1CC2(CCN(Cc3cccc(C#N)c3)CC2)CC1=O,0.9714
16,O=C(C1CCCCN1Cc1nccn1CC(F)(F)F)N1CCCC1 (centres undefined),-10.67
17,Cn1c(=O)c2cc(C(=O)NCc3ccccn3)ccc2n(C)c1=O,80.97
18,O=C(Cc1ccc(O)cc1)N1CCCC(O)(CN2CCOCC2)CC1 (centres undefined),136.3
19,CC(C)C1CN(C(=O)c2cc(=O)[nH]c(=O)[nH]2)CCCN1CC1CC1 (centres undefined),26.13
20,Cc1cc(NC(=O)CNC(C)(C)c2ccc3c(c2)OCCO3)no1,-9.405
21,O=S(=O)(c1c(F)cccc1F)N1CCC(Cn2cccn2)CC1,15.84
22,Cc1nc(CN2CCc3ncnc(-c4cccnc4)c3CC2)cs1.O=C(O)C(F)(F)F.O=C(O)C(F)(F)F,101.9

row,Compound,Percent Effect [%]
1,CCn1nnnc1-c1cccc(NC(=O)CCn2cc(C)cn2)c1,2.601
2,CC(=O)NCCC(=O)NCc1cccnc1-n1cnc2ccccc21,-3.508
3,Cc1ncc(CNCCO)c2cc(C(=O)c3ccc(Br)cc3)oc12.Cl,215.6
4,Cc1occc1C(=O)N1CCOC2(CCCC2)C1,0.5411
5,O=C(Cc1ccc(F)cc1)NCCNc1cc(N2CCCC2)cnn1,105.1
6,CNC(=O)COC1COC2(CCN(c3ccc(C)nn3)CC2)C1.O=C(O)C(F)(F)F (centres undefined),-17.84
7,OCCN1CCN(Cc2coc(-c3ccc(Cl)cc3)n2)CC1,12.92
8,Cc1nc(-c2ccsc2)sc1C(=O)N1CCn2c(C)nnc2C1,-8.635
9,Cc1ncc2c(n1)CN(CC(=O)Nc1cccnc1)CC2,115.5
10,CN(C)CCN1CCC2(CCCN(Cc3cccn3C)C2)C1=O.O=C(O)C(F)(F)F.O=C(O)C(F)(F)F (centres undefined),-29.62
11,CC(C)[C@H](NS(C)(=O)=O)C(=O)NCc1cc(-c2ccco2)nn1C,131.1
12,O=C(c1ccc(-n2ccnc2)nn1)N1CCCCC1Cn1cccn1 (centres undefined),-18.3
13,c1ccc(CN2CCCC2Cn2cncn2)nc1 (centres undefined),-0.04189
14,COc1ccnc(N2CCN(Cc3ncc(C(C)(C)C)o3)CC2)n1,7.68
15,CCc1ccccc1OC1CN(CC2CCOC2)C1 (centres undefined),1.155
16,O=C(c1cn(CCN2CCCCC2)nn1)N1CCCO1,-7.456
17,NC(=O)C1CCCN(C(=O)c2ccc(-n3ccnc3)cc2)C1 (centres undefined),0.2074
18,CN(Cc1ccco1)C[C@H]1OC[C@@H]2CCN(Cc3ccsc3)C[C@@H]21.O=C(O)C(F)(F)F.O=C(O)C(F)(F)F,-7.864
19,Cc1ccc(C(=O)N2CCO[C@H]3[C@H](OCCN(C)C)CC[C@@H]32)cn1,110.3
20,O=C(c1cc(C2CC2)[nH]n1)N1CCN(Cc2ccc3c(c2)OCO3)CC1,118.4
